Laboratory results from PubChem BioAssay (Tox21).
Results filed as inconclusive are left out. Activity calls are given as the source filed them. Unless noted, the call rests on the fitted dose curve.

Legend:
[1] = qHTS assay to identify small molecule agonists of the sonic hedgehog signaling (Shh) pathway (AID 1259368);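 further: NIH/3T3-derived 3T3Gli1-Luc cells carrying a stable Gli1-driven firefly luciferase reporter; series mostly up to about 92 µM; nearly all actives have a fitted effect of over 15% in size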
Method in brief: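 NIH/3T3-derived 3T3Gli1-Luc cells with stably integrated Gli1-driven firefly luciferase, 2,000 cells/well, compounds added after 4 hr. Incubated 24 hr at 37C, 5% CO2; luminescence read after 30 min with luciferase reagent at room temperature.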

[2] = qHTS assay to identify small molecule antagonists of the sonic hedgehog signaling (Shh) pathway (AID 1259369); further: nearly all actives have a fitted effect of over 45% in size
Method in brief: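 NIH/3T3-derived Gli1-Luc reporter cells plated 4 h, dosed with compound, then stimulated with conditioned medium for 24 h at 37 C. Firefly luciferase luminescence read after 30 min with detection reagent at room temperature.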

[3] = biological target: Estrogen receptor beta (Homo sapiens) (UniProt Q92731); experiment: qHTS assay to identify small molecule agonists of the estrogen receptor beta (ER-beta) signaling pathway (AID 1259377; active means well fitted activation curve with a large enough effect in the signal ratio in the repeat runs, not every such curve was filed as active; the % refers to the signal ratio)
Chain of Estrogen receptor beta (Homo sapiens) (Q92731 whole entry, looked up): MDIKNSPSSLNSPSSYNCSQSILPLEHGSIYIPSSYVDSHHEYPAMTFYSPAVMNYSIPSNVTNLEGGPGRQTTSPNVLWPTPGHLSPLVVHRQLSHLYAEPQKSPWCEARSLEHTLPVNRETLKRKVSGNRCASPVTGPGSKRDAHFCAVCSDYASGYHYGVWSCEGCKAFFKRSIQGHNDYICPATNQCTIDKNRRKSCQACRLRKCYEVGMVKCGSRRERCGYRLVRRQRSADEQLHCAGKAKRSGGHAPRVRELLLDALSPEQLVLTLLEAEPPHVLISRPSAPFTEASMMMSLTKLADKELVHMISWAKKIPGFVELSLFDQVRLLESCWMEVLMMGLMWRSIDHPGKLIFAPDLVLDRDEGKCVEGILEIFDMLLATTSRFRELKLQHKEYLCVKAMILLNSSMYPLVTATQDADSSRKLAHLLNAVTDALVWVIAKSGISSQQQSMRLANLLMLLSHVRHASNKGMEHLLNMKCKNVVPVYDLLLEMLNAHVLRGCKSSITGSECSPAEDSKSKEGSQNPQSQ
Method in brief: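 HEK293T ER-beta-UAS-bla; 2% charcoal-stripped FBS; cells pre-incubated 6 hr, compound 16 hr, 37C/5% CO2; LiveBLAzer B/G FRET substrate 2 h RT; fluorescence intensity read.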

[4] = qHTS assay to identify small molecule agonists of the androgen receptor (AR) signaling pathway in the presence of an antagonist - cell viability counter screen (AID 1259379; active means well fitted curve in the direction sought with a large enough effect in the repeat runs; an effect the other way counts as inactive or inconclusive;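 further: MDA-kb2 human breast cancer cells carrying an MMTV luciferase reporter; series mostly up to about 92 µM; nearly all actives have a fitted effect of over 25% in size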)
Method in brief: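 MDA-kb2 cells (MMTV-luciferase, AR/GR), 3,000/well, 5 h attachment, then 3.0 µM nilutamide (final) and compounds at 15 concentrations. Viability by CellTiter-Fluor fluorescence after 16 h at 37 °C, 0% CO2, in the reporter wells.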

[5] = qHTS assay to identify small molecule agonists of the estrogen receptor beta (ER-beta) signaling pathway - cell viability counter screen (AID 1259380; active means well fitted curve in the direction sought with a large enough effect in the repeat runs; an effect the other way counts as inactive or inconclusive; further: nearly all actives have a fitted effect of over 30% in size)
Method in brief: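 ER-beta-UAS-bla HEK293T cells in medium with 2% charcoal-stripped FBS, pre-incubated 6 hr, then treated 16 hr at 37C. Cytotoxicity read in the same wells by CellTiter-Glo luminescence after 30 min at room temperature.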

[6] = qHTS assay to identify small molecule antagonists of the estrogen receptor beta (ER-beta) signaling pathway - cell viability counter screen (AID 1259382; active means well fitted curve in the direction sought with a large enough effect in the repeat runs; an effect the other way counts as inactive or inconclusive;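 further: HEK293T cells carrying ER-beta-UAS-bla reporter stimulated with estradiol; series mostly up to about 92 µM; nearly all actives have a fitted effect of over 55% in size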)
Method in brief: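 ER-beta-UAS-bla HEK293T cells in 2% charcoal-stripped FBS medium, treated with compound plus 1 nM 17-beta-estradiol for 16 h at 37C. Viability read by CellTiter-Glo luminescence after 30 min at room temperature in the same wells.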

[7] = biological target: Estrogen receptor (Homo sapiens) (UniProt P03372); experiment: qHTS assay to identify small molecule agonists of the estrogen receptor alpha (ER-alpha) signaling pathway in the presence of an antagonist (AID 1259383); further: top concentration of the series differs between compounds; nearly all actives have a fitted effect of over 15% in size
Chain of Estrogen receptor (Homo sapiens) (P03372 whole entry, looked up): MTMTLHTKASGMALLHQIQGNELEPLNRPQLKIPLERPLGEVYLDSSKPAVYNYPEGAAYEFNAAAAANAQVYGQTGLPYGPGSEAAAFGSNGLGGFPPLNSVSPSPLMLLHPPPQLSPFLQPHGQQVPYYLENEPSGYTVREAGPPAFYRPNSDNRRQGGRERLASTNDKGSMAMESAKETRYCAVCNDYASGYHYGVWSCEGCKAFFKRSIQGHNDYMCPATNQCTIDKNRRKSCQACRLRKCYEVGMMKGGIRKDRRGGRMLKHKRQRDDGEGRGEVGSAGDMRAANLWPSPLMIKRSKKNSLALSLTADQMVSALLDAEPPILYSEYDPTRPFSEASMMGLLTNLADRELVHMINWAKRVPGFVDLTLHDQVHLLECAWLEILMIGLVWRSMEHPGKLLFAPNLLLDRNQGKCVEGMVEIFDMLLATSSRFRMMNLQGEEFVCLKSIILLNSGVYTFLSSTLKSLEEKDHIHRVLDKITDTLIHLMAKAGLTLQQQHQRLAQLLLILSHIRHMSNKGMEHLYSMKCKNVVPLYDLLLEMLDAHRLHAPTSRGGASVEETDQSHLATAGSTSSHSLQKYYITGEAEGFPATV
Method in brief: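 VM7Luc4E2 cells express endogenous full-length ER-alpha with an ERE-luciferase reporter and were hormone-deprived for 5 days. Compounds at 15 concentrations were added with 10.0nM ICI-182,780 for 22hr at 37C. Luminescence was read with ONE-Glo.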

[8] = qHTS assay to identify small molecule agonists or antagonists of the thyroid stimulating hormone receptor (TSHR) signaling pathway - wild type cell line counter screen (AID 1259384)
Method in brief: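 Counter screen in untransfected Hek293: compounds (15-point titration, triplicate) plus phosphodiesterase inhibitor Ro20-1724 added after 18 h plating; 30 min RT. Intracellular cAMP via competitive d2/cryptate immunoassay, 1 h incubation.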

[9] = biological target: Thyrotropin receptor (Homo sapiens) (UniProt P16473); experiment: qHTS assay to identify small molecule antagonists of the thyroid stimulating hormone receptor (TSHR) signaling pathway (AID 1259385); further: nearly all actives have a fitted effect of over 20% in size
Chain of Thyrotropin receptor (Homo sapiens) (P16473 whole entry, looked up): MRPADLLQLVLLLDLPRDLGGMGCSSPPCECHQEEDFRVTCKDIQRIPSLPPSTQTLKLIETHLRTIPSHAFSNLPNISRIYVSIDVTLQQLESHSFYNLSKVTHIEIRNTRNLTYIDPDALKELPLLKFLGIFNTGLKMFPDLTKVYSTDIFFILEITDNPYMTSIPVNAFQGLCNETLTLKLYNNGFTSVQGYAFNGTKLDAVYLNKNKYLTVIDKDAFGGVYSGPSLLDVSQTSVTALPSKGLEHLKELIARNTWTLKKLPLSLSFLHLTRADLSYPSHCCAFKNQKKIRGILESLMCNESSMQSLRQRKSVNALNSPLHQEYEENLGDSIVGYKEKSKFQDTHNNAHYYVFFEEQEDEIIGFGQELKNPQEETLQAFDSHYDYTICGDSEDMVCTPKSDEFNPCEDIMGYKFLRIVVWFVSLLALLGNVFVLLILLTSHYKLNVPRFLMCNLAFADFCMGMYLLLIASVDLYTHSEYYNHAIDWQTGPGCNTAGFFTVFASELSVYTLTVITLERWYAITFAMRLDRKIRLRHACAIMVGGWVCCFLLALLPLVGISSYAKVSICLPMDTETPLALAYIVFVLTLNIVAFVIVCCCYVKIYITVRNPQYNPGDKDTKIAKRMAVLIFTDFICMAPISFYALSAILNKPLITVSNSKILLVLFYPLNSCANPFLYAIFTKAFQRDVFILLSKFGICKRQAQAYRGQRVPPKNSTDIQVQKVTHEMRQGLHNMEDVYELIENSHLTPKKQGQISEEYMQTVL
Method in brief: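 Antagonist mode: compound-treated TSHR-expressing HEK293 cells were stimulated with 1.5 ng/mL TSH (final) in presence of Ro20-1724 for 30 min at RT. HTRF cAMP detection after 1 h; each compound tested at 15 concentrations, triplicate.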

[10] = qHTS assay to identify small molecule agonists of the estrogen receptor alpha (ER-alpha) signaling pathway in the presence of an antagonist - cell viability counter screen (AID 1259386; active means well fitted curve in the direction sought with a large enough effect in the repeat runs; an effect the other way counts as inactive or inconclusive;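 further: series mostly up to about 92 µM; cells exposed to compounds for 22 h at 37 °C before the viability read; nearly all actives have a fitted effect of over 30% in size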)
Method in brief: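 Cell viability in VM7Luc4E2 cells (endogenous full-length ER-alpha) measured by CellTiter-Fluor fluorescence in the same wells as the luciferase screen. Cells pre-cultured 5 days in charcoal-stripped serum, then treated 22 h with compounds at 15 concentrations plus 10.0nM ICI-182,780.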

[11] = biological target: Progesterone receptor (Homo sapiens) (UniProt P06401); experiment: qHTS assay to identify small molecule agonists of the progesterone receptor (PR) signaling pathway (AID 1346784); further: nearly all actives have a fitted effect of over 30% in size
Chain of Progesterone receptor (Homo sapiens) (P06401 whole entry, looked up): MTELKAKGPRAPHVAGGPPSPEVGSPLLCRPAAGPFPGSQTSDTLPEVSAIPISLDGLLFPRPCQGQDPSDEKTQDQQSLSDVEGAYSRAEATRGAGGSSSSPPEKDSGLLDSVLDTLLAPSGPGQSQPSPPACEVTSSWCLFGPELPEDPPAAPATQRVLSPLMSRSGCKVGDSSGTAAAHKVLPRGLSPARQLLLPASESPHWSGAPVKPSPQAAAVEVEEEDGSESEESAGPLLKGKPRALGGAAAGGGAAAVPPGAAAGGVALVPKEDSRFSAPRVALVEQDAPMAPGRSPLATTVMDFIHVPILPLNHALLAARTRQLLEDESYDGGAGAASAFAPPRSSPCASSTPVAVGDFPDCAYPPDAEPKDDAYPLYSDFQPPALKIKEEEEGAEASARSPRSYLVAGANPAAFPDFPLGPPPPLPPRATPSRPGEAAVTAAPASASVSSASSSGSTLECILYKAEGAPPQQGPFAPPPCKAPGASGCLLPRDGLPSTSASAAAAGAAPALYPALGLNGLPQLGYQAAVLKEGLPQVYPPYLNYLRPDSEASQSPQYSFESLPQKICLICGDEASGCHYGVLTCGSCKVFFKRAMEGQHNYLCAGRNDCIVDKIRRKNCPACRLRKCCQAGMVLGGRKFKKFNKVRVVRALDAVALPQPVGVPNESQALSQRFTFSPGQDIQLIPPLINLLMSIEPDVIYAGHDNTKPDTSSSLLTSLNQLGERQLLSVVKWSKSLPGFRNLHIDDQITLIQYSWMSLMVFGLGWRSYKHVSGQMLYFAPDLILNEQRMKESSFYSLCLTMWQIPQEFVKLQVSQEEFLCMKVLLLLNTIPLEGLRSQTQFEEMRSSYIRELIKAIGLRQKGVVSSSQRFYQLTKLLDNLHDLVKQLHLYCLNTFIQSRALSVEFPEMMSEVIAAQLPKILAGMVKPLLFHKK
Method in brief: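 Beta-lactamase reporter read-out: after 16 hr compound treatment at 37C and a further 2 hr at room temperature with LiveBLAzer B/G FRET substrate, fluorescence was measured in PR-UAS-bla HEK 293T cells grown in 2% charcoal-stripped serum.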

[12] = qHTS assay to identify small molecule antagonists of the progesterone receptor (PR) signaling pathway - cell viability counter screen (AID 1346798; active means well fitted curve in the direction sought with a large enough effect in the repeat runs; an effect the other way counts as inactive or inconclusive;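 further: HEK293T PR-UAS-bla cells stimulated with the agonist R5020; series mostly up to about 92 µM; nearly all actives have a fitted effect of over 50% in size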)
Method in brief: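 HEK293T PR-UAS-bla, 2% charcoal-stripped FBS; 4 hr pre-plate; cpd + R5020, 16 h 37C; LiveBLAzer read first; then CellTiter-Glo 30 min RT, luminescence.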

[13] = qHTS assay to identify small molecule agonists of the progesterone receptor (PR) signaling pathway - cell viability counter screen (AID 1346799); further: nearly all actives have a fitted effect of over 45% in size
Method in brief: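 Luminescence from CellTiter-Glo, added after the beta-lactamase FRET read in the same wells, gave cytotoxicity in PR-UAS-bla HEK293T cells treated with compounds for 16 hr at 37C.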

[14] = qHTS assay to identify small molecule antagonists of the TGF-beta/Smad signaling pathway - cell viability counter screen (AID 1346824; active means well fitted curve in the direction sought with a large enough effect in the repeat runs; an effect the other way counts as inactive or inconclusive; further: nearly all actives have a fitted effect of over 50% in size)
Method in brief: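 Cytotoxicity counter-screen run in the same wells as the beta-lactamase Smad reporter read: CellTiter-Glo luminescence after 30 min at room temperature. HEK 293T SBE-bla cells had 5 hr compound exposure at 37 C with TGF-beta1 (0.25 ng/mL stock).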

[15] = qHTS assay to identify small molecule agonists of the TGF-beta/Smad signaling pathway - cell viability counter screen (AID 1346829; active means well fitted curve in the direction sought with a large enough effect in the repeat runs; an effect the other way counts as inactive or inconclusive; further: top concentration of the series differs between compounds; nearly all actives have a fitted effect of over 45% in size)
Method in brief: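 Same-well cytotoxicity: CellTiter-Glo added after the 2 hr room-temperature beta-lactamase substrate step, luminescence measured 30 min later; cells had 5 hr of compound at 37 C.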

[16] = qHTS assay to identify small molecule agonists of the TGF-beta/Smad signaling pathway (AID 1346859; active means well fitted activation curve with a large enough effect in the signal ratio in the repeat runs, not every such curve was filed as active; the % refers to the signal ratio; further: series mostly up to about 77 µM)
Method in brief: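 SBE-bla HEK 293T, 4,000 cells/well, plated o/n; cpd in DMSO, 5 hr, 37 C/5% CO2; B/G FRET substrate 2 hr RT; ex 405, em 460/530 nm.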

[17] = biological target: Thyrotropin-releasing hormone receptor (Homo sapiens) (UniProt P34981); experiment: qHTS assay to identify small molecule antagonists of the thyrotropin-releasing hormone receptor (TRHR) signaling pathway (AID 1346877; active means well fitted inhibition curve with a large enough effect in the repeat runs, not every such curve was filed as active; further: series mostly up to about 51 µM)
Chain of Thyrotropin-releasing hormone receptor (Homo sapiens) (P34981 whole entry, looked up): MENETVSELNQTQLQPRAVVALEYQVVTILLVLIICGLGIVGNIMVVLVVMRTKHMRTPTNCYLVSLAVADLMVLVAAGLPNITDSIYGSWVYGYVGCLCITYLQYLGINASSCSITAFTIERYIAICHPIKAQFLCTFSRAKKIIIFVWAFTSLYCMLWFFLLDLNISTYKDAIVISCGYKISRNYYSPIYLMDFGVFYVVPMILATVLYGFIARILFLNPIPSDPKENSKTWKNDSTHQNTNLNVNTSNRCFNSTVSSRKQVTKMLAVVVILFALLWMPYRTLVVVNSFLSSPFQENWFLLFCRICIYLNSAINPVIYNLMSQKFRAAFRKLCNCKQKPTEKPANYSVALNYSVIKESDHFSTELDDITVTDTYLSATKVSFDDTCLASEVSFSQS
Method in brief: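 TRHR-expressing HEK293 cells loaded with calcium dye for 2 h at 37 C; compounds pre-incubated 5 min at room temperature before TRH challenge at 1 nM final. Intracellular calcium fluorescence read kinetically for 3 min; 15 concentrations in triplicate.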

[18] = biological target: Progesterone receptor (Homo sapiens) (UniProt P06401); experiment: qHTS assay to identify small molecule antagonists of the progesterone receptor (PR) signaling pathway (AID 1346795; active means well fitted inhibition curve with a large enough effect in the signal ratio in the repeat runs, not every such curve was filed as active; the % refers to the signal ratio)
Method in brief: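 Read-out is fluorescence from the LiveBLAzer B/G FRET substrate, cleaved by a UAS-controlled beta-lactamase in PR-UAS-bla HEK293T cells after 16 hr exposure to compound plus 1 nM promegestone (final), followed by 2 hr at room temperature.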

[19] = biological target: Androgen receptor (Homo sapiens) (UniProt P10275); experiment: qHTS assay to identify small molecule agonists of the androgen receptor (AR) signaling pathway in the presence of an antagonist (AID 1259381); further: nearly all actives have a fitted effect of over 15% in size
Chain of Androgen receptor (Homo sapiens) (P10275 whole entry, looked up): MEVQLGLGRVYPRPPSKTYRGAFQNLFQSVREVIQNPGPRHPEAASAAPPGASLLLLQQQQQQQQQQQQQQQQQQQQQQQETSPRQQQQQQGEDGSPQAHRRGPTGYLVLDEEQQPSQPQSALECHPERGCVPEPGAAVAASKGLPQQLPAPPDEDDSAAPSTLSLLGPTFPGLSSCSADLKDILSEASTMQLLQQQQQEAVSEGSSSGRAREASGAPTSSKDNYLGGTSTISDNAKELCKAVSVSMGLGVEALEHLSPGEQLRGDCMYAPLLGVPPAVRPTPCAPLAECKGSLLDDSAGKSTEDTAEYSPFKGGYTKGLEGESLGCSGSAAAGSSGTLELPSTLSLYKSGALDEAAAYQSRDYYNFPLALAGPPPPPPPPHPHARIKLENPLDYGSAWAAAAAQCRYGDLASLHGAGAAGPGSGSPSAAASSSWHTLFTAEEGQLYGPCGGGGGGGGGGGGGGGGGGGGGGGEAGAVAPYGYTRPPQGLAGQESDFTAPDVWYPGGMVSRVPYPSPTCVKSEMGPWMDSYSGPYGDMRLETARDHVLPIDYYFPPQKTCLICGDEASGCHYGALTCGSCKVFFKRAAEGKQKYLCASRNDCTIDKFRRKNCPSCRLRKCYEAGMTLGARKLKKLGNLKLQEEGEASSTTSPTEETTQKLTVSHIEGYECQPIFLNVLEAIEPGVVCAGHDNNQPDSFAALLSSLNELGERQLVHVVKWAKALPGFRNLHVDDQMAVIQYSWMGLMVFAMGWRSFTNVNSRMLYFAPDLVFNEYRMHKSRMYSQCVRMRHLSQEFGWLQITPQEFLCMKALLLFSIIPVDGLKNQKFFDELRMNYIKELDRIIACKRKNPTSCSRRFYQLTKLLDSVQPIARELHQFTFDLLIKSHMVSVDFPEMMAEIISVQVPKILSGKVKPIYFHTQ
Method in brief: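 MDA-kb2 cells carrying MMTV-luciferase (AR/GR responsive), 3,000 cells/well, co-treated with 3.0 uM nilutamide final. Compounds at 15 concentrations, 16 hr at 37C without CO2. Luciferase luminescence read after 30 min with ONE-Glo.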

Measured: Potency

COCCCOCCCOC
not listed: [18] | [19]
inactive: all other assays above

COc1ccccc1OCC(O)CN1CCN(CC(=O)Nc2c(C)cccc2C)CC1 (stereo not given)
not listed: [19]
inactive: all other assays above

FC1(F)C(F)(F)C(F)(F)C2(F)C(F)(F)C(F)(F)C(F)(F)C(F)(F)C2(F)C1(F)F (stereo not given)
not listed: [4] | [13] | [17] | [18]
inactive: all other assays above

COC(C)(C)CCCC(C)CC=O (stereo not given)
not listed: [4] | [7] | [15] | [16] | [19]
inactive: all other assays above

O=C(O)CCCl
not listed: [10] | [19]
inactive: all other assays above

CCOC(=O)c1cccc(N)c1
not listed: [19]
inactive: all other assays above

N=C(N)c1ccccc1
not listed: [4] | [7] | [15] | [18] | [19]
inactive: all other assays above

CC(=O)OCC(=O)[C@@]1(O)CCC2C3CCC4=CC(=O)CC[C@]4(C)C3[C@@H](O)C[C@@]21C (stereo not given in full)
not listed: [7] | [10] | [11] | [13] | [15] | [17] | [18] | [19]
inactive: all other assays above

CCOc1ccc(C(=O)OCCN(CC)CC)cc1
not listed: [4] | [7] | [15] | [17]
inactive: all other assays above

CC(=O)OCC(=O)[C@@]1(O)CC[C@H]2[C@@H]3CCC4=CC(=O)CC[C@]4(C)[C@H]3C(=O)C[C@@]21C
not listed: [8] | [9] | [17] | [18] | [19]
inactive: all other assays above

COCCc1ccc(OCC(O)CNC(C)C)cc1 (stereo not given)
not listed: [7] | [10] | [15] | [17] | [19]
inactive: all other assays above

CCOC(=O)Nc1ccc(NCc2ccc(F)cc2)nc1N
not listed: [15] | [17] | [18] | [19]
inactive: all other assays above

Oc1ccc(C2CNCCc3c2cc(O)c(O)c3Cl)cc1 (stereo not given)
not listed: [7] | [17] | [19]
inactive: all other assays above

CC(C)=CCCC(C)CC(=O)O (stereo not given)
not listed: [7] | [13] | [19]
inactive: all other assays above

COc1c(N2C[C@@H]3CCCN[C@@H]3C2)c(F)cc2c(=O)c(C(=O)O)cn(C3CC3)c12
not listed: [8] | [10] | [14] | [17] | [19]
inactive: all other assays above

CCc1cccc2c(CCO)c[nH]c12
not listed: [4] | [7]
inactive: all other assays above

COc1nc(N)nc2c1ncn2[C@@H]1O[C@H](CO)[C@@H](O)[C@@H]1O
not listed: [7] | [13] | [18] | [19]
inactive: all other assays above
